About 83,000 compounds went through this panel and 20% of them were active in at least one assay; those are over-represented in the sample as a whole.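 Interpretation: 100, growth as untreated; towards 0, rising growth inhibition; 0, no net growth; 0 to -100, cell death. Compounds scoring below 10 were considered active.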 A number with no mark means an inactive call. Active and inactive are the calls of the source.

Assay in all cases: NCI-60 one-dose screen, 48 h (100 = growth as untreated, 0 = no growth, -100 = all killed)
Common to all, as to details: 10 µM unless noted

For test [1], the system named is HCT-15 colon.
Test [2] relates to HT29 colon.
The test system of test [3] is SNB-75 CNS.
Test [4] relates to SNB-19 CNS.
In test [5] the test system is U251 CNS.
The subject of test [6] is PC-3 prostate.
In test [7] the test system is SK-MEL-5 melanoma.
Test [8] relates to UACC-62 melanoma.
The subject of test [9] is LOX IMVI melanoma.
Test [10] concerns SK-MEL-28 melanoma.

For the molecule `CC1(C)CC[C@]2(CN)CC[C@]3(C)C(=CC[C@@H]4[C@@]5(C)CCCNC(C)(C)[C@@H]5CC[C@]43C)[C@H]2C1`, the growth was 71.7% in test [1]; 40.7% in [2]; 99.1% in [3]; 101% in [4]; 89.4% in test [5]; 87.6% in test [6]. Besides, the growth is 98.8% in test [7], 105% in test [8], 81.9% in test [9] and 103% in test [10].
Turning to `COc1ccc([C@H]2c3[nH]c4ccccc4c3C[C@H]3C(=O)N(C4CCN(Cc5c(Cl)cccc5Cl)CC4)CC(=O)N23)c(OC)c1`, the growth in test [1] was 92.4%; in test [2], 103%; in test [3], 99.3%; in test [4], 95.5%; in [5], 95.8%; in [6], 72.7%. Further, the growth in [7] was 95.7%; in test [8], 84.1%; in test [9], 98.6%; in test [10], 101%.
Regarding `CC1(C)[C@@H](O)CC[C@]2(C)[C@H]3CC[C@@H]4[C@H]5[C@H](C(=O)/C=C\c6ccncc6)CC[C@]5(O)CC[C@@]4(C)[C@]3(C)CC[C@@H]12`, the growth in [1] is 20.3%; in [2] it was 34.7%; in [3], 21.2%; in test [4] it was 58.7%; in test [5], 61.1%; in test [6] it was 67.5%. The growth in [7] was 80.6%; in test [8], 46.9%; in [9] it was 5.63% (active); in test [10], 74.8%.
In the case of `O=c1c2ccccc2nc(COc2ccccc2)n1NS(=O)(=O)c1ccc(Cl)cc1`, the growth in test [1] is 54.4%; in test [2], 80%; in test [3] it was 36.9%; in test [4], 79.8%; in test [5] it was 87.8%; in test [6], 82.7%. The growth in test [7] was 94.5%; in [8], 76.9%; in test [9], 83.6%; in [10] it was 87.1%.
Take `Cc1ccc(-n2cc(/C=C/C(=O)c3ccc(O)cc3)c(-c3ccc(S(C)(=O)=O)cc3)n2)cc1`: the growth in test [1] was 26%; in test [2], 28.6%; in [3], 87.5%; in test [4] it was 75.6%; in test [5], 72.3%; in test [6], 69.9%. In addition, the growth in [7] is 61.7%; in [8], 59.6%; in test [9], 41.9%; in test [10] it was 82.3%.
Take `Cc1ccc(NC(=O)CNc2cc(C(N)=O)cc(F)c2C)c(Cl)c1`: the growth is 103% in [1]; 114% in [2]; 48.4% in [3]; 101% in test [4]; 106% in [5]; 85.7% in test [6]. In addition, the growth in test [7] is 97.1%; in [8], 81.5%; in [9] it was 94.1%; in test [10] it was 99.5%.
In the case of `CCc1cccc2c3c(sc12)C(c1ccc(Cl)cc1)C(C#N)=C(/N=C/c1ccc(Cl)cc1)O3` (stereo not given), the growth in test [1] was 25%; in test [2], 7.88% (active); in [3] it was -13.9% (active); in [4] it was 20.1%; in test [5], 20.5%; in test [6], 16.5%. In addition, the growth in test [7] was 14.5%; in [8], 10.7%; in test [9], 26.5%; in test [10], 56.7%.
As to `CC(C)(C)c1ccc(-c2nnc(-c3nc4ccccc4nc3Cl)o2)cc1`, the growth in [1] is 81.9%; in [2], 116%; in [3], 96.4%; in test [4], 95.8%; in test [5], 98.2%; in [6], 92.4%. Also, the growth was 98.1% in [7], 72.7% in test [8], 90% in [9] and 68.4% in test [10].
Regarding `Cc1ccc(-c2cc3nc(C(Cl)Cl)nc(-c4ccco4)n3n2)cc1`, the growth in test [1] was 14.9%; in test [2], 0.475% (active); in [3], 66.8%; in test [4] it was 8.51% (active); in [5], 1.02% (active); in test [6], 4.32% (active). Also, the growth was 90.1% in test [7], 37.9% in test [8], 92.2% in test [9] and 5.86% (active) in [10].
As to `O=C(NNc1nc2cc(F)c(F)cc2n2c(CN3CC4CNCC4C3)ccc12)c1ncccn1` (stereo not given), the growth in [1] was 19.8%; in [2] it was 23.5%; in test [3] it was 52.1%; in test [4] it was 29.9%; in [5], 17.3%; in test [6] it was 17.6%. Besides, the growth in test [7] is -33.8% (active); in test [8], -20.1% (active); in [9] it was 1.73% (active); in test [10], 29.3%.
Regarding `COc1cccc(N2CCN(c3ncnc4c3[nH]c3ccc(F)cc34)C[C@H]2C)c1`, the growth in [1] is 68.4%; in [2], 70.4%; in [3], 63.2%; in test [4], 68.7%; in [5], 67.9%; in test [6] it was 38.2%. For the same molecule, the growth was -62.3% (active) in [7], 40.5% in [8], 63.1% in [9] and 50.7% in [10].
As to `COc1ccc(-n2c(SCc3nnc(NC(=O)c4ccc(Br)cc4)s3)nc3cc(OC)c(OC)cc3c2=O)cc1`, the growth was 85.1% in [1]; 104% in test [2]; 93.4% in test [3]; 89.6% in test [4]; 86.3% in [5]; 87.9% in test [6]. The growth is 91.8% in [7], 91.4% in test [8], 90.5% in test [9] and 88.7% in test [10].
For the molecule `C=CCn1c(SCC(=O)Nc2ccc(C(=O)/C=C/c3cc(OC)c(OC)c(OC)c3)cc2)nnc1-c1c[nH]c2ccccc12`, the growth in test [1] is -20.3% (active); in test [2] it was -57.2% (active); in test [3], 91.2%; in test [4], 21.7%; in test [5], 8.96% (active); in [6], 40.6%. Besides, the growth in [7] was 25.2%; in test [8], 36.7%; in [9], -65.1% (active); in [10], 41.7%.

For the origin of these results see PubChem BioAssay (NCI).
